Experimental data: PubChem BioAssay AID1347131 (National Center for Advancing Translational Sciences (NCATS), 2019)
About 2,000 (0.49%) of roughly 410,000 compounds were called active. Another 8% or so got no clear call; they are omitted. The sample holds actives, similar compounds and a random draw of the others, so the mix is not that of the screen. The call rests on the fitted dose curve; tested in HEK293 reporter line.

Assay: qHTS Assay for Foot and Mouth Disease Virus Antivirals: Primary Screen against the MLPCN compound library; further: nearly all actives have a fitted effect of over 55% in size
Conditions: FMDV antiviral cell-based qHTS; series mostly up to 57.9 µM; activity, negative = inhibition: at the top concentration
Potency means the concentration at half of the fitted maximal effect.

SMILES	activity, negative = inhibition	Potency
COc1ccccc1S(=O)(=O)Cc1ccc(C(=O)NCc2ccc3c(c2)OCO3)o1	-32.7% (inactive)	
O=C(NCCN1CCC(n2c(=O)[nH]c3ccccc32)CC1)c1ccc(Cl)cc1	-37.5% (inactive)	
Cc1ccc(CSc2nc3ccccc3cc2C=O)cc1	-33.3% (inactive)	
COc1ccc(/C=N/NC(=O)c2nonc2C)cc1		11.2 µM (active)
COC(=O)c1ccc(CSc2ccc3nnc(-c4ccc(F)cc4)n3n2)o1	-33.2% (inactive)	
O=S(=O)(c1ccc(Cl)cc1)c1nnn2c1nc(NC1CCCCC1)c1sccc12	-30.8% (inactive)	
Brc1ccc(-c2cn3ccccc3n2)cc1		11.2 µM (active)
O=C(Nc1ccccn1)C(F)(F)C(F)(F)C(F)(F)C(F)(F)C(=O)Nc1ccccn1	-32.3% (inactive)	
COc1cccc(-n2c(=O)c3c(C)c(C(=O)N(C)C)sc3n(Cc3ccc(F)cc3Cl)c2=O)c1	-30% (inactive)	
O=C(CN1CCN(S(=O)(=O)c2ccc(Cl)cc2)CC1)Nc1ccc2c(c1)OCCO2	-35% (inactive)	
CC1(C)NC(=O)N(CCCCOc2ccc3c(c2)CCC3)C1=O	-30.3% (inactive)	
O=S(=O)(Nc1ccccc1Cl)c1ccc2[nH]c(=S)oc2c1	-33.6% (inactive)	
C=CCN(c1ccc(C(=O)Nc2cccc(C)c2)cc1)S(C)(=O)=O	-30.9% (inactive)	
CCN1C(=O)CC(C(C)C)N(C2CCCC2)c2nc(Nc3ccc(C(=O)NC4CCN(C)CC4)cc3OC)ncc21 (stereo not drawn)	-34.5% (inactive)	
N#C/C(=C\c1ccc(OCc2ccc(C(=O)O)cc2)cc1)C(=O)N1CCOCC1		10 µM (active)
O=C(/C=C/c1cccs1)c1cc(Cl)ccc1OC(=O)N1CCOCC1		17.8 µM (active)
COc1cccc(/C=N/NC(=O)CSc2nnc(C)n2-c2ccccc2)c1OC	-35.1% (inactive)	
Cc1ccc(C(=O)Nc2ccccc2C(=O)O)cc1S(=O)(=O)Nc1ccccc1	106% (inactive)	
Cc1nn(-c2ccccc2)nc1C(=O)NN	-32% (inactive)	
Cc1occc1C(=O)NNC(=S)Nc1ccccc1	122% (inactive)	
Cc1nc(-c2cccc(NC(=O)c3ccc(Cl)c(S(=O)(=O)N4CCCC4)c3)c2)cs1	-32.5% (inactive)	
Cc1cc(C(=O)C(=O)N(C)C)c(C)n1-c1ccc([N+](=O)[O-])cc1	-31.5% (inactive)	
Cc1ccccc1C(=O)N1CCC(C(=O)Nc2cc(C(F)(F)F)ccc2N2CCCC2)CC1	-33.6% (inactive)	
COc1ccc(C(=O)Nc2nc3ccccc3s2)c(OC)c1	-99.7% (inactive)	
COc1ccc2[nH]cc(CCNc3ncncc3-c3ccoc3)c2c1		22.4 µM (active)
CCCCC(CC)CNC(=O)c1ccc2c(=O)n(CCOC)c(=O)[nH]c2c1 (stereo not drawn)	-33.9% (inactive)	

SMILES	activity, negative = inhibition	Potency
Cc1ccc(C(=O)Nc2ccc3c(c2)OCCO3)c(Cl)c1		11.2 µM (active)
CCCC(=O)Nc1ccc2nc(C)n(Cc3ccccc3Cl)c(=O)c2c1	-30.7% (inactive)	
Cc1ccc(CC2CC(=O)N(Cc3ccco3)C2=O)cc1 (stereo not drawn)	-35.1% (inactive)	
CCOc1ccccc1C(=O)NC(C(=O)N(C)Cc1ccc2c(c1)OCO2)C(C)C (stereo not drawn)	-33.9% (inactive)	
CN1CCN(c2ncnc3c2[nH]c2ccc(F)cc23)CC1	-35.1% (inactive)	
c1ccc2sc(NN=C3CCCCCC3)nc2c1		15.8 µM (active)
Cc1ccc(S(=O)(=O)c2c(C)nn(C(C)(C)C)c2OC(=O)C(C)(C)C)cc1	-33.5% (inactive)	
COc1ccccc1Nc1cc(C)nc2c(C)ccc([N+](=O)[O-])c12	-34.1% (inactive)	
N#C/C(=C\c1ccc(N2CCOCC2)o1)c1nc2ccccc2[nH]1		10 µM (active)
CCCCC(=O)N1CCN(c2nc3c(C)c(C)ccc3s2)CC1	-31.7% (inactive)	
COC(CNC(=O)C1CCN(S(=O)(=O)c2cccc3nsnc23)CC1)OC	-30.4% (inactive)	
COC(=O)c1ccc2nc(-c3ccc(C#N)cc3)c(Cc3ccsc3)n2c1	-30.6% (inactive)	
Cc1oc(-c2nc3ccccc3n2C)cc1C(=O)c1ccccc1		17.8 µM (active)
c1ccc(C(=NNc2nc3ccccc3s2)c2ccccn2)cc1	-31.5% (inactive)	
O=C(CCCCCn1c(=O)[nH]c2ccccc2c1=O)N1CCN(Cc2ccc3c(c2)OCO3)CC1		20 µM (active)
Cc1ccc2[nH]c(CSc3nnc(NC(=O)c4ccccc4F)s3)cc(=O)c2c1	-16.8% (inactive)	
O=C1/C(=C/c2ccc(O)c([N+](=O)[O-])c2)SC(=S)N1Cc1ccccc1	-35% (inactive)	
O=C(Nc1ccc(Cl)c(C(F)(F)F)c1)c1cc2nc(-c3ccc4c(c3)OCO4)cc(C(F)(F)F)n2n1	-21.9% (inactive)	
COc1ccc(CN2CCN(Cc3ccc(C(F)(F)F)cc3)CC2)c(OC)c1		inactive
Cc1nn(CC(C)C)c(Cl)c1C(=O)N(C)CC(=O)Nc1ccc(Cl)cc1	-43.7% (inactive)	
Cc1cc2sc3ccc(C#CC4(O)CCCCC4)cc3c(=O)c2cc1C	-99.3% (inactive)	
COc1ccc(N2CCN(C(=O)Cn3cnc4c(cnn4-c4ccc(C)cc4)c3=O)CC2)cc1	-32.4% (inactive)	
COc1ccc(-c2ccc3c(c2)CN(C(=O)C(C)(C)C)Cc2cnnn2-3)cc1	-30.7% (inactive)	
Cc1cc(C)n2nc(C)c(-c3ccc(Cl)cc3)c2n1	-32.5% (inactive)	
CCOC(=O)Cc1csc(NC(=O)COc2ccc(OC)cc2)n1	-34.6% (inactive)	
Cn1c(SCC(=O)NCC2CCCO2)nnc1-c1c[nH]c2ccccc12 (stereo not drawn)	-16% (inactive)	

SMILES	activity, negative = inhibition	Potency
O=C(NC(=S)Nc1ccc2c(c1)OCO2)c1ccc(Cl)cc1	111% (inactive)	
O=C(N/N=C/c1cccs1)C(O)c1ccccc1 (stereo not drawn)	110% (inactive)	
O=C(Nc1nc2ccccc2s1)c1ccc2c(c1)OCO2		14.1 µM (active)
CC(C)Oc1ccc(C(=O)Nc2nc3c(s2)CC(C(C)(C)C)CC3)cc1 (stereo not drawn)	-30.1% (inactive)	
CCC(C)NC(=O)c1cc(-c2ccccc2O)on1 (stereo not drawn)	106% (inactive)	
Cc1ccc(-c2nc(C)c(C(=O)O)s2)cc1		25.1 µM (active)
CCN(CC)CCNC(=O)c1nn(-c2ccc(Cl)cc2)c2c1CCc1cc(OC)ccc1-2	-32.1% (inactive)	
O=C1Nc2ccc([N+](=O)[O-])cc2OC1CCN1CCN(c2ccccc2)CC1 (stereo not drawn)	-30% (inactive)	
c1ccc(-c2nc3ccccn3c2-c2ccccc2)cc1	-28.6% (inactive)	
Cc1ccc(C(=O)COC(=O)c2cc(Cl)ccc2O)cc1[N+](=O)[O-]	-36.5% (inactive)	
CCOc1ccc(S(=O)(=O)N2CCN(C(=O)c3cc(C4CC4)nn3-c3ccccc3)CC2)cc1	-36.7% (inactive)	
CC1CCCCN1C(=O)CSc1c2c(nc3cc(Cl)ccc13)CCCC2 (stereo not drawn)	-37.7% (inactive)	
Cc1ccc2nc(NC(=O)c3cc(-c4ccco4)nc4ccccc34)sc2c1	-32.7% (inactive)	
CCc1cc(C(=O)N2CCCC(C(=O)c3ccc(Cl)cc3)C2)no1 (stereo not drawn)	-42% (inactive)	
O=C(NC(c1ccccc1)c1ccccc1)c1ccc(S(=O)(=O)C(F)F)cc1	-31.9% (inactive)	
O=C(C1=C[C@H](c2ccc3c(c2)OCO3)C[C@H](OCc2ccc(CO)cc2)O1)N1CCN(Cc2ccc3c(c2)OCO3)CC1	-38% (inactive)	
Cc1ccc(C(=O)Cn2c(=N)n(N)c3ccccc32)cc1	-55.9% (inactive)	
CC(=O)c1ccc(NC(=O)c2noc3c2CCC3)cc1		20 µM (active)
COc1ccc(S(=O)(=O)Nc2nc3ccccc3s2)cc1	118% (inactive)	
Cc1ccc2c(c1)N(C(=O)Nc1cccc3c1CCCC3)CCO2	-30.4% (inactive)	
CN(c1ccc(OCC(=O)Nc2ccc(S(N)(=O)=O)cc2)cc1)S(=O)(=O)c1ccc(F)cc1	-36.3% (inactive)	
O=C(NCCC1=CCCCC1)c1ccc(F)cc1		14.1 µM (active)
COc1ccc(/C=N/Nc2cc(C)nc3ccccc23)cc1	-31% (inactive)	
COc1ccc(OCC(=O)Nc2nccs2)cc1		15.8 µM (active)
CNc1nc(-c2ccc3c(c2)CCN3S(=O)(=O)c2ccccc2)c(C)s1	-30.4% (inactive)	
CCCCCn1c(CCCNC(=O)c2cccc(C)c2)nc2ccccc21	-37.7% (inactive)	

SMILES	activity, negative = inhibition	Potency
CC(C)C(=O)N1CCC(CN=Cc2c(O)n(C3CCCCC3)c(=O)n(C3CCCCC3)c2=O)CC1		25.1 µM (active)
Cc1nc2nc(-c3ccc(Cl)cc3)cn2nc1C		10 µM (active)
C/C(N)=C(/C#N)C(=O)CSc1nc2scc(-c3ccc(F)cc3)c2c(=O)n1C	-35.4% (inactive)	
COc1ccc(-c2noc(CCCC(=O)NC3CCCC3)n2)cc1	-30.2% (inactive)	
CC[C@H]1c2[nH]c3ccc(C(C)C)cc3c2[C@@H]2CCN3C(=O)CCC[C@H]1[C@H]23	-33.7% (inactive)	
COc1ccc2[nH]cc(CCNc3ccnc(-c4cccnc4)n3)c2c1	-32.1% (inactive)	
CCOc1ccc(-c2nnc(-c3cccs3)o2)cc1		15.8 µM (active)
O=C(/C=C/c1cccs1)N1CCC2(CC1)Oc1ccc(Cl)cc1C(=O)C21CC(c2cccnc2)=NO1 (stereo not drawn)	-37.6% (inactive)	
CN1C(=O)N(CC(=O)Nc2cccc(S(=O)(=O)N(C)c3ccccc3)c2)C(=O)C12CCCCC2	-33.6% (inactive)	
COc1ccc(Nc2nc(N)nc(CN3CCN(c4ccccn4)CC3)n2)cc1	-45.2% (inactive)	
C=CC(COCc1ccccc1)N([C@@H](Cc1ccccc1)C(=O)OC)S(=O)(=O)c1ccccc1Br (stereo partly drawn)	-30.4% (inactive)	
CCOc1ccc(CN(C)C(=O)c2cc(S(=O)(=O)N3CCCC3)ccc2C)cc1	-31.9% (inactive)	
CCCNC(=O)c1ccc(-c2nc3ccccc3s2)s1		14.1 µM (active)
Cc1cc(C)c(NS(=O)(=O)c2ccc3c(c2)NC(=O)CC(=O)N3)c(C)c1	-32.6% (inactive)	
C=CCN1CC[C@]23c4c5ccc(O)c4O[C@H]2/C(=N/NC(=O)c2ccccc2)CC[C@@]3(O)[C@H]1C5	-28.3% (inactive)	
Cc1ccc(NC(=O)c2ccc(NC(=O)c3ccccc3)cc2)cc1C	-26.7% (inactive)	
Cc1cccc(NC(=O)/C(C#N)=C\c2ccc(C(=O)O)cc2)c1	-31% (inactive)	
CC(=O)OC1CC2C(C)(C)C(O)CC[C@@]2(C)C2CC[C@@]3(C)C(c4ccoc4)OC(=O)C4OC43[C@]12C (stereo partly drawn)	-31.4% (inactive)	
CCOc1ccc(-c2nnc3ccc(SC(C)C)nn23)cc1	-33.5% (inactive)	
Cc1ccc(-n2ncc3c(N4CCCCCC4)ncnc32)cc1	-98.4% (inactive)	
CN(CCC#N)c1ccc(/C=C(\C#N)c2ccccn2)cc1		14.1 µM (active)
COc1cc(NC(=O)c2noc3c2CCc2ccccc2-3)cc(OC)c1OC		inactive
COC(=O)c1[nH]c2ccc(C)cc2c1NC(=O)CN1CCN(c2ccccc2)CC1	-25.1% (inactive)	
O=C(CSc1nc(=O)n(CCN2CCOCC2)c2c1CCC2)Nc1ccc(OC(F)(F)F)cc1	-40.8% (inactive)	
O=C(c1ccco1)N1CCN(c2c([N+](=O)[O-])nn(-c3cccc(Cl)c3)[n+]2[O-])CC1	-33.5% (inactive)	
